Experiment [1] in a line: Cell Viability - BJ (AID 421; calls by dose curve;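 also: potency is read from the fitted curve at half-maximal effect; cells exposed to compound for 40 hours at 37 °C before readout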). Particulars: BJ fibroblast viability, qHTS. The method in brief: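 Normal human BJ foreskin fibroblasts, 1500/well in complete medium, treated 40 hr at 37 °C. Cellular ATP by CellTiter-Glo luminescence; normalized to DMSO and 100 uM tamoxifen, AC50 from Hill fit.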
(In qHTS, concentration-response curves come from the screen itself.)

A short description of experiment [2]: Cell Viability - MRC5 (AID 434; calls by dose curve;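 also: potency is read from the fitted curve at half-maximal effect; cells exposed to compound for 40 hours at 37 °C; potency reflects cytotoxicity seen as loss of intracellular ATP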). As to conditions: MRC5 lung fibroblast viability, qHTS. The method in brief: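 Decrease in intracellular ATP, quantified by luciferase light output, reflects compound toxicity toward MRC5 cells exposed for 40 hr in complete culture medium. Concentration-response curves, scaled between DMSO and 100 uM tamoxifen, gave AC50 values.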

Experiment [3] in a line: Cell Viability - SK-N-SH (AID 435; calls by dose curve;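 also: potency is read from the fitted curve at half-maximal effect; compound exposure lasted 40 h at 37 °C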). Particulars: SK-N-SH neuroblastoma cell viability qHTS. The method in brief: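 Luminescent ATP signal served as the viability read-out after 40 hours of compound treatment of human neuroblastoma SK-N-SH cells. Concentration-response data, scaled between DMSO and 100 uM tamoxifen, gave AC50 values by standard Hill modeling.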
Experiment [4] is described as follows: Cellular Toxicity (caspase-3) Renal Proximal Tubule (AID 667).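 Also: cells exposed to compound for 16 hours at 37 °C before detection; 0% = DMSO basal and 100% = 10 µM staurosporine.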 As to conditions: renal proximal tubule cells; at 91.7 µM (top of the series) unless noted. The method in brief:
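AC50 derived by standard Hill fit of concentration-response data, normalized between DMSO basal and 10 uM staurosporine as 100% stimulation. Cells: primary rat kidney proximal tubule, 16 h treatment at 37 °C.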

Experiment [5] addresses Cytochrome P450 3A4 (Homo sapiens) (UniProt P08684). In words: qHTS Assay for Inhibitors and Substrates of Cytochrome P450 3A4 (AID 884). Also: nearly all actives have a fitted effect of over 50% in size. Also: potency is read from the fitted curve at half-maximal effect. As to activity change, negative = inhibition: % is scaled to controls: 0 for no effect and ±100 for the full control effect. Particulars: recombinant CYP3A4, Luciferin-PPXE luminescence; series mostly up to 57.1 µM. The method in brief: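 Luminescent readout of luciferin produced by CYP3A4 (20 nM) dealkylation of Luciferin-PPXE, 25 uM (its KM). NADPH-driven reaction ran 60 min at RT after 10 min compound preincubation; data scaled to 57 uM ketoconazole as 100% inhibition.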

A short description of experiment [6]: MultiTox-Fluor Cytotoxicity Assay - LYMP1-002 - Live Cells (AID 955). Also: potency is read from the fitted curve at half-maximal effect. Particulars: LYMP1-002 lymphoblastoid live-cell protease fluorescence viability; series mostly up to 46.1 µM. The method in brief: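 In this qHTS viability format, lymphoblastoid cells (LYMP1-002, human) received compound for 16 hr at 37 C. Fluorogenic GF-AFC cleavage by viable cells was detected at 405/510 nm after 1 h at room temperature.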

The nature of experiment [7]: MultiTox-Fluor Cytotoxicity Assay - LYMP1-003 - Live Cells (AID 962). Also: potency is read from the fitted curve at half-maximal effect. As to conditions: LYMP1-003 lymphoblastoid cells, MultiTox-Fluor live-cell protease fluorescence; series mostly up to 92.2 µM. The method in brief: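 Human lymphoblastoid line LYMP1-003 in complete culture medium, treated 16 hr with titrated compounds. Viable cells quantified via cell-permeant GF-AFC substrate fluorescence; AC50 derived by Hill fitting.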

Experiment [8] can be described thus: Cell Viability - LYMP2-008 (AID 980). Also: nearly all actives have a fitted effect of over 60% in size. Also: potency is read from the fitted curve at half-maximal effect. As to conditions: LYMP2-008 lymphoblastoid cell viability, qHTS; series mostly up to 92.2 µM. The method in brief: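 Measured: ATP-dependent luminescence, proportional to viable cell number, in human lymphoblastoid cells treated 24 hr with compound in complete culture medium. Values are AC50s from Hill-equation modelling of qHTS titrations.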

The nature of experiment [9]: qHTS assay for small molecule agonists of the antioxidant response element (ARE) signaling pathway measured by Nrf2-dependant transcriptional activity - cell viability counter screen (AID 720653; active = well fitted curve in the direction sought with a large enough effect in the repeat runs; an effect the other way counts as inactive or inconclusive; also: potency is read from the fitted curve at half-maximal effect). As to conditions: ARE-bla HepG2 viability, CellTiter-Glo ATP luminescence, 16 h; max response: hits give low values. The method in brief:
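ARE-bla HepG2 cells (2,000/well) rested 5 hrs at 37C/5% CO2, then exposed to compounds in DMSO for 16 hrs. Viability was read in the same wells as intracellular ATP by luminescence, 30 min at room temperature after reagent addition.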

The nature of experiment [10]: Stat Signaling Pathway (AID 446; active = well fitted curve in either direction with a large enough effect, not every such curve was filed as active;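 also: ME-180 cervical cancer cells given 40 pM IL-6 alongside compound; SIE-controlled beta-lactamase reporter measured as 460/530 nm FRET emission ratio; % is scaled to controls: 0 for no effect and ±100 for the full control effect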). Particulars: ME-180 (cervical carcinoma) SIE beta-lactamase reporter, IL-6 stimulated, 5 h; series mostly up to 17.2 µM. The method in brief: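 Normalization used AC90 stimulation (300 pM IL-6) and AC90 inhibition (125 nM pan-JAK inhibitor at 40 pM IL-6). The underlying signal is SIE-driven beta-lactamase in ME-180 cells after 5 h IL-6 exposure with compound.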

Experiment [11] in a line: NFAT Signaling Pathway (AID 444; active = well fitted curve in either direction with a large enough effect, not every such curve was filed as active;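 also: carbachol stimulus at about its EC50 of 1 µM final; % is scaled to controls: 0 for no effect and ±100 for the full control effect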). As to conditions: Jurkat NFAT-bla M1, carbachol, beta-lactamase ratio, 5 h; at 17.2 µM (top of the series) unless noted. The method in brief: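 Jurkat cells carrying an NFAT-driven β-lactamase reporter and co-transfected muscarinic M1 receptor were treated with compound plus carbachol (1 uM final, an EC50 level) for 5 h at 37 °C. CCF4 loading followed for 1 h at RT; 460/530 nm ratio gave %activity.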

The target in experiment [12] is Glucocorticoid receptor (Homo sapiens) (UniProt P04150). In words: GR-GFP Redistribution (AID 450;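 active = compounds whose dose series gives a full or clear partial fitted curve of increased nuclear translocation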; also: potency is read from the fitted curve at half-maximal effect). Particulars: U2OS GR-GFP nuclear translocation, laser cytometry, 2 h.
Experiment [13] shares this target. As to the kind of experiment: GR-EFC Redistribution (AID 451; calls by dose curve; also: potency is read from the fitted curve at half-maximal effect). As to conditions: CHO-K1 GR-EFC translocation, beta-gal luminescence, 2 h. The method in brief: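 CHO-K1 cells stably expressing nuclear-localized β-gal enzyme acceptor and GR fused C-terminally to the enzyme donor fragment; ligand-driven nuclear translocation restores β-gal by complementation. Compounds titrated up to 46 uM final, 2 h at 37 °C; luminescence read.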

The target in experiment [14] is Mitogen-activated protein kinase 10 (Mus musculus) (UniProt Q61831). In words: JNK3 AlphaScreen Assay (AID 530; active = well fitted curve in either direction with a large enough effect, not every such curve was filed as active;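 also: kinase came from lysate of stimulated human HepG2 cells; % is scaled to controls: 0 for no effect and ±100 for the full control effect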). Particulars: JNK3 lysate, c-Jun phosphorylation; series mostly up to 57.1 µM. The method in brief: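 Biotinylated GST-cJun(1-79) served as substrate for JNK3 in HepG2 lysates stimulated with IL-1beta and TNF-alpha. ATP was 10 uM final, pH 7.6. Ser73 phosphorylation was quantified by AlphaScreen (680 nm excitation).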
On the technique in general: In Alpha technology, singlet oxygen from a donor bead excites a nearby acceptor bead.

Experiment [15] addresses 3',5'-cyclic-AMP phosphodiesterase 4B (Homo sapiens) (UniProt Q07343). As to the kind of experiment: qHTS Assay for Inhibitors of PDE-IV (AID 607; active = well fitted activation curve with a large enough effect in the main read-out, with a control signal flat, not every such curve was filed as active; also: % of control where 0% means no effect). Particulars: HEK293 ACTOne CNG channel cells, membrane potential fluorescence; series mostly up to 22.9 µM. The method in brief: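 HEK293 ACTOne cells with CNG channel (1000/well), endogenous PDE4; membrane potential dye, compounds up to 22.9 uM final. Fluorescence Ex 535/Em 590; RO 20-1724 (100 uM final) as reference.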

Experiment [16] deals with Cytochrome P450 3A4 (Homo sapiens) (UniProt P08684). In words: qHTS Assay for Activators of Cytochrome P450 3A4 (AID 885). Also: nearly all actives have a fitted effect of over 65% in size. Particulars: recombinant CYP3A4, Luciferin-PPXE luminescence, 60 min; series mostly up to 57.1 µM. The method in brief: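 Human CYP3A4 dealkylates Luciferin-PPXE to luciferin, which luciferase detection converts to light. Substrate was at its KM (25uM), buffer 200mM KPO4, reaction 60 min at RT.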

Each structure is given as a SMILES string. “And” between values parts separate entries of the source, which are not always exact repeats. Equal values may be shown once. A number with no mark means an inactive call. Results filed as inconclusive are left out. The source made the active and inactive calls. Unless noted, calls follow the shape of the dose curve; as a rule, active = well fitted curve in the direction sought with a large enough effect; inconclusive = small, poorly fitted or top-dose-only effect, or another doubt; inactive = no such curve, though single readings can be large; an effect the other way counts as inactive or inconclusive.

Cytochrome P450 3A4 (Homo sapiens), sequence (P08684 whole entry, looked up): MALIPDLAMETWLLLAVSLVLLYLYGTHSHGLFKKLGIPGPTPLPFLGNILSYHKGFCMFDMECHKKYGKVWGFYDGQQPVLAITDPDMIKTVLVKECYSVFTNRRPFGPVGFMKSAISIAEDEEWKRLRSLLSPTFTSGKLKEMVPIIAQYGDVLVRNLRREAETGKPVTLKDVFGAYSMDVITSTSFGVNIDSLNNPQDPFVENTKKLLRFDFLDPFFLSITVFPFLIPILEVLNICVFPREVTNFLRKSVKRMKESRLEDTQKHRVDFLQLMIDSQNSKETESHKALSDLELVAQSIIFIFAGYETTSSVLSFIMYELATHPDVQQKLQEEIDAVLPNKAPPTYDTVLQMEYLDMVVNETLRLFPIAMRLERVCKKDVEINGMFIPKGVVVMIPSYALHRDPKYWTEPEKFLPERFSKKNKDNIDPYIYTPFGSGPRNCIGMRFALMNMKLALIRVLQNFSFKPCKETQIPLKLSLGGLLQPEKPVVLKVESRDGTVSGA
Glucocorticoid receptor (Homo sapiens), sequence (P04150 whole entry, looked up, the tested form may be a part): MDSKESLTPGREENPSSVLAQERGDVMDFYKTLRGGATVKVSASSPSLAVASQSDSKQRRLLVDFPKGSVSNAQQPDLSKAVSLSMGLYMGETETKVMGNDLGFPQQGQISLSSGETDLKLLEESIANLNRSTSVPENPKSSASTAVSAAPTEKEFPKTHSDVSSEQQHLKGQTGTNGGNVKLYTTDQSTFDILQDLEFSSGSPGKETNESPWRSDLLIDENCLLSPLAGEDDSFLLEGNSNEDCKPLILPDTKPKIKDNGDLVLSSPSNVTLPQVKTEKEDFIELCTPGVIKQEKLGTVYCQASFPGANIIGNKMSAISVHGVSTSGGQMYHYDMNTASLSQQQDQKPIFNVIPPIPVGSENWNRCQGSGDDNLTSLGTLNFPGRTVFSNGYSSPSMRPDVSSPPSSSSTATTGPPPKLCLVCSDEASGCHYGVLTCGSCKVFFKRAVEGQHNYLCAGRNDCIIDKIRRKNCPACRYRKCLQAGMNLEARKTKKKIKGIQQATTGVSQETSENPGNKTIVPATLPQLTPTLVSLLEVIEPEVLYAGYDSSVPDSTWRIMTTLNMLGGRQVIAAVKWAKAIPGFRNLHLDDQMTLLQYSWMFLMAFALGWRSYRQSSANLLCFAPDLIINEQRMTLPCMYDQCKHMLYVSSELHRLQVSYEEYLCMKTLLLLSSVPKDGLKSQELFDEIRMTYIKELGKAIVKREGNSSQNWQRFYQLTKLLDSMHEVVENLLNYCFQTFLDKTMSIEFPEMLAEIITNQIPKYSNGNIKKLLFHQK
3',5'-cyclic-AMP phosphodiesterase 4B (Homo sapiens), sequence (Q07343 whole entry, looked up): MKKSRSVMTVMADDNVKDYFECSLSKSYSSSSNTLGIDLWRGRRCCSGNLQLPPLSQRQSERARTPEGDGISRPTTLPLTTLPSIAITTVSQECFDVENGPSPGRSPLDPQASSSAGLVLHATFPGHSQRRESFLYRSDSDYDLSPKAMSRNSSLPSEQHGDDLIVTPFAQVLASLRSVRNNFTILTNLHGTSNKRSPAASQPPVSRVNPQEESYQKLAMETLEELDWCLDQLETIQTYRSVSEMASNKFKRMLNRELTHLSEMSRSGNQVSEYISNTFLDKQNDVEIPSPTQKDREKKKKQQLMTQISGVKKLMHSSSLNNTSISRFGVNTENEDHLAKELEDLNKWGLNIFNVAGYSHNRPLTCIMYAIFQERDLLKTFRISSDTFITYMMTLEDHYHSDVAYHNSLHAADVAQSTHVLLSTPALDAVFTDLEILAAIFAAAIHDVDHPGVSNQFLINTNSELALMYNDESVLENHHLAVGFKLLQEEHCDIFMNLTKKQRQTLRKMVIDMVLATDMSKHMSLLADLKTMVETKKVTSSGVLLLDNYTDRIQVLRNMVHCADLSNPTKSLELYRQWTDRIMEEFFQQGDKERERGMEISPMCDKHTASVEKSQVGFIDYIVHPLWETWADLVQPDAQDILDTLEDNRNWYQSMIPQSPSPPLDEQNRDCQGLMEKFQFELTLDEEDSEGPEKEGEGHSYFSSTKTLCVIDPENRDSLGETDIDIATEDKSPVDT

Take `Clc1ccc(C(c2ccc(Cl)cc2)C(Cl)Cl)cc1`: the Potency is 55 µM (active) in [1], 45.4 µM (active) in experiment [2] and 43.5 µM (active) in experiment [3]. The caspase-3 activation in [4] is 152% (active). Besides, the Potency entry in [5], in [6], in experiment [7] and in experiment [8] was “inactive” throughout. Moreover, the max response in [9] is -1.77% and -12.4%.
Consider `[CH3][Hg][Cl]`, for which the Potency in [1] was 26.7 µM (active); in experiment [2], 25.3 µM (active); in experiment [3] it was 17.4 µM (active); in [6], 12.6 µM (active); in [7] it was 20 µM (active); in experiment [8] it was 5.01 µM (active). Further, the Potency in [9] was 25.1 µM (active). In addition, the caspase-3 activation in experiment [4] is -5.2%. Further, in experiment [5], the Potency entry was “inactive”.
For `Cc1c(N=Cc2c(O)n(CCc3ccc(F)cc3)c(=O)[nH]c2=O)c(=O)n(-c2ccccc2)n1C`, the result in experiment [10] was inactive.
On to `CCCCCC[C@H]1C(=O)O[C@H](C)[C@H](NC(=O)c2cccc(NC=O)c2O)C(=O)O[C@@H](C)[C@H]1OC(=O)CC(C)C`, for which, in [11], the activity change, negative = inhibition is -34.3%. Besides, the Potency in [12] is above 20.6 µM; in [13], above 20.6 µM; in experiment [5], 5.01 µM (active). Also, the molecule was called inactive in experiment [14] and in experiment [15]. In addition, the Potency entry in [16] was “inactive”.
As to `Cn1c(O)c(C(=O)c2ccccc2Cl)c(=O)n(C)c1=O`, the activity change, negative = inhibition in [11] is 6.46%. Also, in [10], the molecule was classed as inactive. The Potency in experiment [12] is above 20.6 µM.
In the case of `CC(=O)OC1(c2ccc(C)cc2)CN2CCC1c1ccccc12` (configuration not stated), the activity change, negative = inhibition in experiment [11] was -10.3%. Besides, in [10], the result was inactive. For the same molecule, the Potency in experiment [12] is above 20.6 µM.
For `CCN(CC)CCN=C(C)c1c(O)n(-c2ccccc2OC)c(=O)[nH]c1=O` the same measures were -15.6%, “inactive” and above 20.6 µM.
Turning to `O=C(Nc1ccncc1)c1c(O)c2ccccc2n(Cc2ccccc2)c1=O`, the activity change, negative = inhibition in [11] is 22.9%. Besides, the Potency in [12] is above 20.6 µM.

The record behind these values is PubChem BioAssay (NCATS).
